Test results as given in PubChem BioAssay AID1259374 (The Scripps Research Institute Molecular Screening Center, 2018).
Among all 650,000 compounds or so, about 5,900 (0.91%) were called active. Rule as the data show it: active = inhibition above about 50%; inactive = the rest. This excerpt belongs to a sample that is enriched for actives.

biological target: Microphthalmia-associated transcription factor (Homo sapiens) (UniProt O75030); test: MITF inhibitors, primary screen, biochemical, AlphaScreen, human (AID 1259374); conditions: AlphaScreen MITF homodimerization, bead proximity signal; at 2.6 µM; active compounds read high;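 also: 0% = vehicle wells with protein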
Sequence (O75030 whole entry, looked up): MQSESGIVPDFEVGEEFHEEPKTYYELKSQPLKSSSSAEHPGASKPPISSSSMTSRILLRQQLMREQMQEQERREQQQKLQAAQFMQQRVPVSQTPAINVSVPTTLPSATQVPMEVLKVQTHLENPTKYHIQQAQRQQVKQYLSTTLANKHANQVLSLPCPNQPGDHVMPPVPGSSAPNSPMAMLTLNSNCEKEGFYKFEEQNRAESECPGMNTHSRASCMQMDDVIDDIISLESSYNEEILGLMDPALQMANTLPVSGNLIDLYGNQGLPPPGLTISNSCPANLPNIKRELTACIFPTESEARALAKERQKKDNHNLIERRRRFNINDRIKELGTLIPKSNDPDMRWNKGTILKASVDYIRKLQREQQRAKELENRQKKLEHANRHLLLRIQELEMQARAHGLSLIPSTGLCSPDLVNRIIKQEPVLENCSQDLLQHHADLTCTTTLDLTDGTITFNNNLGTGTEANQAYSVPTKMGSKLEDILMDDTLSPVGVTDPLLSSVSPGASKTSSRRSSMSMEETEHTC

Row | SMILES | inhibition
1 | COC(=O)c1sc(NC(=O)c2cccc(OC)c2OC)c(C#N)c1C | 15.6% (inactive)
2 | CCCCNC(=O)/C(=C/c1ccco1)NC(=O)c1ccccc1 | 5.66% (inactive)
3 | CC(C)(C)NCCOCCOc1ccc(I)cc1 | 40.6% (inactive)
4 | CC1=C(C#N)C(=O)NC(=O)/C1=C\c1ccc(-c2cccc(Cl)c2)o1 | -5.17% (inactive)
5 | O=C(O)C1c2ccccc2C(=O)N(Cc2ccc(F)cc2)C1c1cccc(F)c1 (stereo not drawn) | 10.8% (inactive)
6 | O=C(Cc1ccccc1)NC(c1ccc(Cl)cc1)c1ccc2cccnc2c1O (stereo not drawn) | -1.99% (inactive)
7 | Cc1c(Cl)cccc1NC(=S)NCC(c1cccnc1)N1CCOCC1 (stereo not drawn) | 7.47% (inactive)
8 | CCCNCc1nc(-c2ccc(OC)c(OC)c2)no1 | 11.7% (inactive)
9 | COc1cccc(CN2CCN(Cc3ccc(C(F)(F)F)cc3)CC2)c1OC | 77.8% (active)
10 | Clc1cccc(CN2CCN(c3ccccn3)CC2)c1 | 50.1% (inactive)
11 | COc1cccc(CN2CCC(C(=O)NCCc3ccccc3)CC2)c1 | 54.9% (active)
12 | Clc1ccc(CN2CCc3nnc(C4CCCO4)n3CC2)cc1 (stereo not drawn) | 9.36% (inactive)
13 | O=C(O)CN1C(=O)/C(=C\c2ccc(O)c(Br)c2)SC1=S | 17.2% (inactive)
14 | COc1ccc2c(c1)CC(c1nc(Nc3ccc4cnccc4c3)c3ccccc3n1)CO2 (stereo not drawn) | 55.2% (active)
15 | Cc1cnc(NCc2ccc3c(c2)OCO3)nc1Nc1ccccc1 | 69.7% (active)
16 | CCc1ccc(NC(=O)CS(=O)CC(=O)N2CCN(c3ccccc3F)CC2)cc1 (stereo not drawn) | -10.3% (inactive)
17 | Cc1ccc(NC(=O)c2c(N)sc3c2CCCCC3)cc1 | -9.3% (inactive)
18 | CCOC(=O)C1=C(C)N=C2SCC(=O)N2C1c1cc(OC)c(OC)c(OC)c1 (stereo not drawn) | 15.1% (inactive)
19 | CCOc1cc(CN2CCC(n3nccc3NC(=O)C(C)(C)C)CC2)ccc1OC | -3.52% (inactive)
20 | O=c1[nH]cnc2nc(N/N=C/c3ccc(Cl)cc3)[nH]c12 | -5.83% (inactive)
21 | OC1CCCN(Cc2ccc3c(c2)OCO3)C1 (stereo not drawn) | 6.89% (inactive)
22 | CCN1CCN(CCCCOc2ccccc2F)CC1 | 63.7% (active)
23 | NC(=O)c1c(/N=C/c2ccc([N+](=O)[O-])cc2)sc2c1CCCC2 | 7.76% (inactive)
24 | O=C(NCc1ccco1)c1ccc2c(c1)C(=O)N(Cc1cccnc1)C2=O | -3.01% (inactive)

Row | SMILES | inhibition
25 | S=c1[nH]nc(COc2cccc(Br)c2)n1-c1ccccc1 | 4.84% (inactive)
26 | OCCOCCN1CCN(Cc2ccc(Cl)cc2)CC1 | 82.7% (active)
27 | CC1CCC(C(C)C)C(OC(=O)COC(=O)c2cnccn2)C1 (stereo not drawn) | 2.66% (inactive)
28 | CCCC(=O)N=c1sc2cc(S(C)(=O)=O)ccc2n1C | 19% (inactive)
29 | N#C/C(=C/c1ccc(-c2ccc3c(c2)C(=O)NC3=O)o1)C(=O)O | 54.7% (active)
30 | O=C(Cc1cccc2ccccc12)Nc1nnc(-c2ccco2)o1 | 6.58% (inactive)
31 | Cc1cc(S(=O)(=O)Nc2ccc3c(c2)OCCO3)ccc1-n1cnnn1 | 53% (active)
32 | CCc1ccccc1NC(=O)c1ccc(F)c(S(=O)(=O)NCc2ccc3c(c2)OCO3)c1 | 10.2% (inactive)
33 | COc1cc(C=O)ccc1OCCCN1CCCCC1 | 34.3% (inactive)
34 | O=C(Nc1ccc2c(c1)OCO2)C(c1ccccc1)N(Cc1ccccc1)Cc1ccccc1 (stereo not drawn) | 75.7% (active)
35 | CS(=O)(=O)N1CCN(Cc2cccc(Cl)c2)CC1 | 70.2% (active)
36 | OCCC1CN(Cc2cccc(F)c2)CCN1C1CCCC1 (stereo not drawn) | 14.7% (inactive)
37 | Cc1cccc(Nc2nc(=O)[nH]nc2C)c1 | 13.2% (inactive)
38 | COCCn1c(SCC(=O)Nc2c(C)cc(C)cc2C)nc2c(c1=O)SCC2 | 1.88% (inactive)
39 | COc1ccc(CN2CCN(C(=O)c3cccc(Cl)c3)CC2)cc1OC | 27.7% (inactive)
40 | Cc1cccc(N2C(=O)NC(=O)/C(=C\c3ccc(I)o3)C2=O)c1C | 57.8% (active)
41 | CC(=O)N1C(=O)C(=O)c2cc(Cl)ccc21 | -11.3% (inactive)
42 | CC/C(C)=N\NC(=O)CCC(=O)Nc1ccccc1 | 7.54% (inactive)
43 | CCS(=O)(=O)N1CCN(c2cccc(Cl)c2)CC1 | -3.13% (inactive)
44 | Cc1nn(C(=O)c2cccnc2)c(C)c1Sc1ccccc1[N+](=O)[O-] | 2.63% (inactive)
45 | CCN(Cc1ccccc1)Cc1cc(OC)c(OC)c(OC)c1 | 5.59% (inactive)
46 | O=C(COc1ccc(Cl)cc1Cl)Nc1ccc(Br)cn1 | 9.36% (inactive)
47 | COc1ccc(NC(=O)c2cc(S(=O)(=O)NCCc3ccccc3)ccc2F)cc1 | 9.24% (inactive)
48 | COc1cc(CN2CCN(Cc3cc(OC)c(OC)cc3OC)CC2)cc(OC)c1 | 75.9% (active)

Row | SMILES | inhibition
49 | COc1ccc(C(=O)Oc2ccc3c(C(F)(F)F)cc(=O)oc3c2C)cc1OC | 6.47% (inactive)
50 | CO[C@@H](C1CCCCC1)[C@@H](C)[C@H](OCc1cccc(Br)c1)[C@@H](C)CO | -6.84% (inactive)
51 | COc1ccc(N(C(=O)Cc2nc(N)n[nH]2)C2(C(=O)Nc3ccccc3)CCCCC2)cc1 | -1.47% (inactive)
52 | CCOc1ccc(Nc2n[nH]c(C)c2[N+](=O)[O-])cc1 | -3.22% (inactive)
53 | Cc1nc(NCCCN2CCOCC2)cc(-c2ccccn2)n1 | 12.2% (inactive)
54 | CSc1ccccc1N1C(=O)[C@@H]2C[C@H]1CN2C(=O)CCc1ccc2c(c1)OCO2 | -0.38% (inactive)
55 | O=C(N/N=C/c1cc(Br)ccc1O)c1cc(Br)ccc1O | 8.32% (inactive)
56 | Cc1ccc(C2=NN3C(=N)/C(=C/c4ccco4)C(=O)N=C3S2)cc1 | -3.9% (inactive)
57 | COC(=O)C1(C)NC(c2ccc(C)cc2)C2C(=O)N(c3ccc(C)cc3)C(=O)C21 (stereo not drawn) | 10.8% (inactive)
58 | COc1cc(OC)c(OC)cc1CN1CCN(c2ccccc2F)CC1 | 24.1% (inactive)
59 | COc1ccccc1N=Cc1cccc(O)c1O | -5.98% (inactive)
60 | Cc1ccc(OCCCNC2CCCC2)c(I)c1 | 29.7% (inactive)
61 | COc1ccc(CN2CCN(Cc3ccccc3OC)CC2)cc1Br | 77.2% (active)
62 | Cc1ccc(NC(=O)COC(=O)CCC(=O)Nc2sc3c(c2C(N)=O)CCC3)cc1F | 84.3% (active)
63 | Cc1ccc(N2C(=O)CN(S(C)(=O)=O)CC2(C)C(=O)NC2CCCC2)cc1C (stereo not drawn) | -2.11% (inactive)
64 | CC(=O)c1ccc(NC(=O)C(C)NCc2ccc(Cl)cc2)cc1 (stereo not drawn) | 3.65% (inactive)
65 | CCCCOC(=O)c1ccc(NC(=O)C2C3C=CC(O3)C2C(=O)O)cc1 (stereo not drawn) | -9.29% (inactive)
66 | CCC(C)NCCOCCOc1ccc(Br)cc1C (stereo not drawn) | 28.4% (inactive)
67 | COc1cccc(-c2ncnn2-c2sc3c(c2C#N)CCCCC3)c1 | 63.4% (active)
68 | O=CN1CCN(S(=O)(=O)c2ccccc2[N+](=O)[O-])CC1 | -7.16% (inactive)
69 | CCN(CC)CCN1CCN(c2ncc(-c3ccccc3)n3ccnc23)CC1 | 8.61% (inactive)
70 | O=C(O)c1cccc(-n2[nH]c(-c3ccccc3)cc2=O)c1 | 7.2% (inactive)
71 | CC1CCC2C(=O)N(C(CC(=O)O)c3ccco3)C(=O)C2C1 (stereo not drawn) | 32.9% (inactive)
72 | COC(=O)c1sc2nc(C)[nH]c(=O)c2c1C | -2% (inactive)

Row | SMILES | inhibition
73 | COc1ccc(NC(=O)C2CC(=O)N(c3ccc(Oc4ccccc4)cc3)C2)cc1 (stereo not drawn) | 12.4% (inactive)
74 | O=C(COC(=O)c1ccco1)Nc1ccc(Cl)c(Cl)c1 | -6.47% (inactive)
75 | CCCCNc1ncnc2c1[nH]c1ccc(F)cc12 | 18% (inactive)
76 | CC[C@@H]1NC(=O)[C@H]2CN(C(=O)c3cccs3)CCN2C1=O | 14.5% (inactive)
77 | Cc1cccc(NC(=O)CNCCN2CCCCC2)c1C | 62.5% (active)
78 | c1ccc(CC2CCN(c3nc4ccccc4n4cnnc34)CC2)cc1 | -0.95% (inactive)
79 | c1ccc(Nc2cc(NCc3ccc4c(c3)OCO4)ncn2)cc1 | -2.56% (inactive)
80 | CCC1(CC)Cc2ccccc2C(c2c(C)[nH]n(-c3ccccc3)c2=O)=N1 | 23.6% (inactive)
81 | CC(=O)NC1(c2ccccc2)CCN(C(=O)N(c2ccccc2)c2ccccc2)CC1 | -5.46% (inactive)
82 | O=C(CCN1C(=O)C2C3C=CC(C3)C2C1=O)Nc1ncc(S(=O)(=O)c2ccc([N+](=O)[O-])cc2)s1 (stereo not drawn) | 2.57% (inactive)
83 | Cc1cc(NC(=O)Cn2cnc3c2c(=O)n(C)c(=O)n3C)no1 | 18% (inactive)
84 | CCc1ccccc1OCCCN1CCOCC1 | 38.5% (inactive)
85 | O=C(Cc1cccc(Cl)c1)NCc1ccccc1 | -1.38% (inactive)
86 | CCCS(=O)(=O)N1CCC(O)(c2cccnc2)CC1 | 13.4% (inactive)
87 | COc1cccc(CN2CCN(C/C=C/c3ccccc3)CC2)c1OC | 63.1% (active)
88 | O=C(CSc1ncnc2nc[nH]c12)c1ccc(O)c(O)c1 | 82.1% (active)
89 | CC(C)Nc1cc(N2CCN(c3ncccn3)CC2)c2noc3c2c1C(=O)c1ccccc1-3 | 5.09% (inactive)
90 | Cc1ccc(N2CCN(Cc3cccnc3)CC2)cc1 | 9.13% (inactive)
91 | COc1cccc(OC)c1C(=O)OCC(=O)/C(C#N)=C(\C)N | -4.31% (inactive)
92 | COc1cc(C(=O)N/C(=C/c2ccc3c(c2)OCO3)C(=O)NCC(=O)O)cc(OC)c1OC | -4.22% (inactive)
93 | Cc1nc(NC(=O)c2ccoc2C)sc1C | 1.06% (inactive)
